The source of these data is PubChem BioAssay AID652053 (Broad Institute, 2013).

Hit rate of the full screen: of about 1,300 compounds, about 930 (72%) were called active. So high a share suggests a set chosen from earlier hits. Not all results are given here. Results with a measured potency or affinity are listed apart. Unmarked numbers belong to inactive results.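 The calls were made as follows: active = fitted curve reaches 40% activation signal increase at or below the top valid tested concentration in every replicate test; inconclusive = replicate tests disagree in their calls; inactive = all replicate tests inactive, including effects opposite the expected signal rise.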

The test in a line: miR-122 inhibitors in Huh7 reporter cells, dose response, cell-based, Huh7 psiCHECK-miR122, Renilla luciferase, cherry-pick (AID 652053). As to conditions: 48 h; series mostly up to 35 µM; activation (miR-122 inhibition): at the top concentration.
On to `CCc1cccc(CC)c1NC(=O)COC(=O)C1(c2ccc(Cl)cc2)CCCC1`, for which the “activation (miR-122 inhibition)” value is -10.1%.
For the molecule `COc1ccc(OC)c(S(=O)(=O)N2CCNCC2)c1`, the “activation (miR-122 inhibition)” value was -9.55%.
On to `Cn1nc(CC(=O)N2CCN(c3ccccc3)CC2)c2ccccc2c1=O`, for which the “activation (miR-122 inhibition)” value was -11%.
For the molecule `COc1cccc(C(=O)N2C[C@@H]3[C@H](c4ccccc42)[C@H](CO)N3C(=O)c2ccc(F)cc2)c1`, the “activation (miR-122 inhibition)” value was 22.7%.
With `COc1cccc(C(=O)N2C[C@@H]3[C@H](c4ccccc42)[C@@H](CO)N3C(=O)c2ccc(F)cc2)c1`, the “activation (miR-122 inhibition)” value is -8.38%.
As to `CC(C)NC(=S)N1CCn2c(nc3ccccc32)C1`, the “activation (miR-122 inhibition)” value was 8.37%.
The figure for `CC(C)CC(=O)NCCCN1CCN(CCCNC(=O)CC(C)C)CC1` is -6.68%; for `CCOC(=O)c1ccc(-n2ccnc2)c(NC(=O)c2cccc(Br)c2)c1` it is 8.02%; for `Cn1cnc(S(=O)(=O)N2C[C@@H](O)COC[C@H]3O[C@@H](CC(=O)NC4CCCC4)CC[C@@H]32)c1` it is 0.434%.
In the case of `CCOC(=O)CN1C(=O)C(C)(C)Oc2ccc(C(=O)Nc3ccccc3)cc21`, the “activation (miR-122 inhibition)” value was -9.1%.
Turning to `CC(=O)N1[C@H](CNC(=O)C2CC2)[C@@H](c2ccc(-c3ccccc3)cc2)[C@@H]1CO`, the “activation (miR-122 inhibition)” value is -2.22%.
For the molecule `Cc1cc(C)c2nc(Nc3nc(CSc4nc5ccccc5[nH]4)cc(=O)[nH]3)nc(C)c2c1`, the “activation (miR-122 inhibition)” value is 101%.
On to `O=C(C1CCN(Cc2ccc(F)cc2)CC1)N1CCN(C/C=C/c2ccccc2)CC1`, for which the “activation (miR-122 inhibition)” value was -10.2%.
For the molecule `CC(=O)N1CCc2cc(S(=O)(=O)NCCCN3CCN(Cc4ccccc4)CC3)ccc21`, the “activation (miR-122 inhibition)” value was 6.61%.
For `COc1ccc(-c2cc(NC(C)=O)c3ncc(-c4cc(OC)c(OC)c(OC)c4)n3c2)cn1` the value was 38.9%; for `N#C/C(=N\Nc1ccc(S(=O)(=O)N2CCCCC2)cc1)C(N)=S`, 0.783%; for `COc1cc(S(=O)(=O)N2CCOCC2)ccc1NC(=O)CSc1n[nH]c(=O)[nH]c1=O`, 7.53%.
For `Cc1ccc(NC(=O)c2ccc(S(=O)(=O)N3CCOCC3)cc2)nc1`, the “activation (miR-122 inhibition)” value is 12.6%.
For the molecule `C[C@H](CO)N1C[C@H](C)[C@H](CN(C)Cc2ccc(C(F)(F)F)cc2)Oc2ccc(N(C)C)cc2CC1=O`, the “activation (miR-122 inhibition)” value was 12.2%.
Take `C[C@H](CO)N1C[C@H](C)[C@H](CN(C)Cc2ccc3c(c2)OCO3)Oc2ccc(N(C)C)cc2CC1=O`: the “activation (miR-122 inhibition)” value was 9.52%.
As for `COC(=O)C(CC(C)C)Oc1ccc2c(C)cc(=O)oc2c1` (configuration not stated), the “activation (miR-122 inhibition)” value is 7.53%.
In the case of `CC(Oc1ccc(Cl)cc1)c1ccnn1S(=O)(=O)c1ccc(Cl)cc1` (configuration not stated), the “activation (miR-122 inhibition)” value was 13.2%.
On to `COC(=O)c1ccccc1NC(=O)Cn1c(-c2nonc2N)nc2ccccc21`, for which the “activation (miR-122 inhibition)” value is 22.3%.
On to `C[C@H](CO)N1C[C@H](C)[C@@H](CN(C)C(=O)Nc2cccc3ccccc23)Oc2ccc(NC(=O)Nc3cccc4ccccc34)cc2CC1=O`, for which the “activation (miR-122 inhibition)” value was -5.3%.
The figure for `C[C@H]1CN([C@@H](C)CO)C(=O)Cc2cc(NC(=O)Nc3cccc4ccccc34)ccc2O[C@@H]1CN(C)C(=O)Nc1cccc2ccccc12` is 5.36%; for `C[C@H]1CN([C@@H](C)CO)C(=O)Cc2cc(NC(=O)Nc3cccc4ccccc34)ccc2O[C@H]1CN(C)C(=O)Nc1cccc2ccccc12` it is -9%; for `C[C@@H]1CN([C@@H](C)CO)C(=O)Cc2cc(NC(=O)Nc3cccc4ccccc34)ccc2O[C@H]1CN(C)C(=O)Nc1cccc2ccccc12` it is -8.21%.
The figure for `COc1ccc(NC(=O)Nc2cccc3c2O[C@H](CN(C)Cc2ccc4c(c2)OCO4)[C@@H](C)CN([C@@H](C)CO)C3=O)cc1` is 26.5%; for `FC(F)(F)c1nnc2c(Sc3ccccc3)nc3ccc(Cl)cc3n12` it is -26.1%; for `CCC1=NN(C(=O)c2ccccc2O)C(O)(c2ccccc2)C1` (configuration not stated) it is 9.78%.
For `CCC(=O)N1[C@H](CN(CC)C(=O)c2cccc(F)c2)[C@H](c2ccccc2)[C@@H]1CO` the value was -7.02%.
For the molecule `COc1ccc(CNC(=O)C(c2ccc(C)o2)N(Cc2cccs2)C(=O)Cc2cccs2)cc1` (configuration not stated), the “activation (miR-122 inhibition)” value was 14.8%.
With `CC(C)Cc1nc2sc3c(=O)[nH]cnc3c2c2c1CCC2`, the “activation (miR-122 inhibition)” value was -10.5%.
Take `Cc1ccc(S(=O)(=O)Nc2ccc(C(=O)NCc3ccccn3)cc2)cc1`: the “activation (miR-122 inhibition)” value was 19.8%.
Consider `O=c1[nH]c(=O)c2[nH]c(=O)n(-c3ccccc3)c2[nH]1`, for which the “activation (miR-122 inhibition)” value was -5.9%.
The figure for `CCS(=O)(=O)N1Cc2ccccc2CC1C(=O)NCC12CC3CC(CC(C3)C1)C2` (configuration not stated) is -10.2%.
With `O=C(c1ccc(F)cc1)N1[C@H](CO)[C@@H]2c3ccccc3NC[C@@H]21`, the “activation (miR-122 inhibition)” value is 28.1%.
Take `CCn1nc(C(=O)Nc2ccc(S(=O)(=O)Nc3nccs3)cc2)c2ccccc2c1=O`: the “activation (miR-122 inhibition)” value was 13%.
For `CCCNC(=O)N1[C@H](CO)[C@@H]2c3ccccc3N(C(=O)c3ccc(F)cc3)C[C@@H]21` the value was 2.61%; for `CC(C)NC(=O)N1[C@H](CO)[C@@H]2c3ccccc3N(C(=O)c3ccc(F)cc3)C[C@@H]21`, -10.3%.
Take `CCN(C[C@@H]1[C@@H](c2ccccc2)[C@@H](CO)N1C(=O)COC)S(C)(=O)=O`: the “activation (miR-122 inhibition)” value was -10% [at 30 µM].
The figure for `O=C(Nc1ccccc1)c1cc([N+](=O)[O-])ccc1NC1CCCCC1` is -3.71%.
